# Laboratory results taken from PubChem BioAssay AID434962 (The Scripps Research Institute Molecular Screening Center, 2010).
# In all, about 320,000 compounds went through this assay and about 1,300 (0.41%) were called active. What follows is part of a selection rich in actives, with near analogues and random picks from the rest. A number with no mark means an inactive call.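 The calls were made as follows: active = percent inhibition above the average of all tested compounds plus 3 SD, set per screening campaign (cut at about 16% in these data); inactive = the rest.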
# Molecular target: Insulin-degrading enzyme (Homo sapiens) (UniProt P14735)
# Sequence (P14735 whole entry, looked up): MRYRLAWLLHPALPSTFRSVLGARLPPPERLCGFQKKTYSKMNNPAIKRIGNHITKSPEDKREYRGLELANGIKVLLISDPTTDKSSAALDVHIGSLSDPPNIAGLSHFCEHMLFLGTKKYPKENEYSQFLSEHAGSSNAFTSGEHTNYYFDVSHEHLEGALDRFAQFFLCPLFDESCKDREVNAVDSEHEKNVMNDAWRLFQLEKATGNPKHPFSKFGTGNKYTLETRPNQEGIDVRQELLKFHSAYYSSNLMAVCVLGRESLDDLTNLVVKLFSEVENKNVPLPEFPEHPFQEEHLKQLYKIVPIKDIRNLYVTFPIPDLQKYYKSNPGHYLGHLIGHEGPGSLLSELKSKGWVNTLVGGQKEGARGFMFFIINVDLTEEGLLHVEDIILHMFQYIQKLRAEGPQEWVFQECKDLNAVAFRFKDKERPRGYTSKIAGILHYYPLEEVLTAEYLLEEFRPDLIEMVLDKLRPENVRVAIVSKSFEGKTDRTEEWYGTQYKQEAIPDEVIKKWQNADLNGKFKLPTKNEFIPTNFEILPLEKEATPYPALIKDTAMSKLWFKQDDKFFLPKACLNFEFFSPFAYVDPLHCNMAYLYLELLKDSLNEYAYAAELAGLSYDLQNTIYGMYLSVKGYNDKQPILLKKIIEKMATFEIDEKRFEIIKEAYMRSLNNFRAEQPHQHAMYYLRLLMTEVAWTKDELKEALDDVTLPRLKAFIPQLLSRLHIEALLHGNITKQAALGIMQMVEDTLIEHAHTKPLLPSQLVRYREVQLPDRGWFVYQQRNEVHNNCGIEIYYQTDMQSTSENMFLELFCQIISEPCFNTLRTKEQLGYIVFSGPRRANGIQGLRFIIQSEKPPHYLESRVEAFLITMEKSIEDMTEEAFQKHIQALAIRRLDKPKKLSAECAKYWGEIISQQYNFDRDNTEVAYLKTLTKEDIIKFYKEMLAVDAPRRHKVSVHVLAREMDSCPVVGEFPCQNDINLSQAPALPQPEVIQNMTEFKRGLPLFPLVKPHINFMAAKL
# Assay: human IDE inhibitors in live cells, primary screen, fluorescence polarization, HEK cells, FAbetaB substrate (AID 434962);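 also: IDE supplied by intact live HEK cells; FP after avidin binding of uncleaved biotin substrate so inhibition keeps polarization high; 0% = DMSO wells and 100% = 60 µM reference IDE inhibitor Ii1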
# Conditions: FAbetaB cleavage, at 5.59 µM, stronger effect = higher value
row,Structure (SMILES),inhibition
1,CN1CCNC(=O)C1CC(=O)NCCC1=CCCCC1 (stereo not given),1.39%
2,CN(C(=O)c1cccc(NC(=O)Cc2cccc([N+](=O)[O-])c2)c1)C1CCCCC1,-2.48%
3,O=C1CCN(CCCc2ccccc2)CCN1CCO,9.53%
4,Cc1ccc(C)c(NS(=O)(=O)c2ccc(OCC(=O)NCc3cccnc3)cc2)c1,4.06%
5,NC(=O)c1cc2ccccc2o/c1=N/NC(=O)c1cccc(F)c1,7.74%
6,Cn1cccc1C(=O)NNC(=O)COc1ccc(Br)cc1,2.25%
7,Nc1c(C(=O)c2cccs2)sc2nsc(SCCN3CCCCC3)c12,23% (active)
8,Cc1cc(Cl)ccc1OCCCC(=O)NCc1ccncc1,22.1% (active)
9,CCN(CC)C(=O)CSC(Nc1cccc(F)c1)=C(C#N)C#N,31.4% (active)
10,Cn1c2ccccc2c2cc(/C=C(\NC(=O)c3ccccc3)C(=O)NCC(=O)O)ccc21,32.5% (active)
11,CCOc1ccc(N(CC(=O)NCCOc2ccccc2OC)S(=O)(=O)c2ccccc2)cc1,4.02%
12,Cn1c(NC(=O)c2ccco2)c(-c2ccccc2Cl)c(=O)c2ccccc21,-1.57%
13,O=C(CN1C(=O)C2C3CCC(C3)C2C1=O)Oc1ccc2ccccc2c1 (stereo not given),-0.24%
14,Cc1ccccc1NC(=O)c1nn(-c2ccc(F)c(F)c2)ccc1=O,-4.03%
15,C=CCOc1cccc(C2C(C(=O)c3ccc(C)o3)=C(O)C(=O)N2CCCn2ccnc2)c1 (stereo not given),1.55%
16,COCCN(Cc1nc(-c2ccc(C(F)(F)F)cc2)no1)C(C)C,1.82%
17,CCN1C(=S)N[C@@H](CCc2ccccc2)[C@H](C(=O)OC)[C@H]1C,0.06%
18,O=C(Cn1[nH]c(=O)c2ccccc2c1=O)Nc1cccc(-c2nnc3n2CCCCC3)c1,7.74%
19,COc1cc(C(=O)NCC(=O)N2CC=C(c3ccccc3)CC2)cc(OC)c1OC,-2.8%
20,COc1ccc(/C=C(\NC(=O)c2ccccc2)C(=O)NCCN2CCOCC2)cc1OC,0.14%
21,Cc1ccc(NC2CCCN(C(=O)CCC3(C)CC3)C2)cc1C (stereo not given),2.09%
22,CCN1CCCC1CNc1ncnc2c1[nH]c1ccc(F)cc12 (stereo not given),17% (active)
23,CCOc1ccccc1Nc1ccc2nonc2c1[N+](=O)[O-],-3.97%
24,CCCC1CCC(=NNC(=S)NCCc2ccccc2)CC1 (stereo not given),1.89%
25,N#C/C(=C\c1ccc(O)c(O)c1)C(=O)NCc1ccccc1,30.2% (active)
